Active and inactive are the calls of the source. The rule behind the calls is not given here.
Experiment: Brca1-Bard1 BiLC signal decrease – luminescence, single concentration, counter-screen for Mdm2/MdmX interaction inhibitor project, confirmation (AID 504668)
Details: Brca1/Bard1 bimolecular luciferase complementation counterscreen, at 8 µM, stronger effect = higher value

Compound | inhibition
CCc1ccc(C(O)(CC(C)C)C(CN2CCOCC2)c2ccccc2)cc1 (stereo not given) | 27.2% (active)
CCN(CC)C(=O)C1CCCc2c1[nH]c1ccc(Cl)cc21 (stereo not given) | 34.6% (active)
CC(=O)/C(C#N)=C1\NC(=O)C(Cc2ccc(C)c(Cl)c2)S1 (stereo not given) | 31.8% (active)
O=C(NCCCO)c1c(O)c2cccc3c2n(c1=O)CCC3 | 24.6% (active)
CCc1nc(Nc2ccncc2)c2oc3ccccc3c2n1 | 31.6% (active)
O=c1c2ccccc2nc(-c2ccc(Cl)c(Cl)c2)n1O | 26.8% (active)
Cc1c(CN(C)C)c2c(n1Cc1ccccc1)C(=O)c1ccc(Br)cc1-2 | 29.6% (active)
COc1ccc(C(=O)N/N=C(\Cc2ncc[nH]2)c2ccccc2)cc1 | 25.7% (active)
COC1(OC)C(/C=C/c2ccc(C)cc2)C(C#N)(C#N)C1(OC)OC (stereo not given) | 35.3% (active)
CCOc1ccccc1CNC(=O)c1cc2oc3ccccc3c2n1CC | 25.6% (active)
COc1ccc(N/N=C(/N=Nc2nc(C)cc(=O)[nH]2)c2ccccc2)cc1 | 30.7% (active)
O=C(NNC(=O)c1ccccc1OCc1ccccc1)c1ccccc1O | 34.8% (active)
Cc1nnc(-c2ccccc2)c(=O)n1/N=C/c1c(O)ccc2ccccc12 | 30.7% (active)
CCN(CC)c1ccc(/C=N/NC(=O)c2c(Cl)cnn2C)c(O)c1 | 26.9% (active)
Cc1ccc(S(=O)(=O)N2CCOCC2)cc1C(=O)Nc1nc(-c2ccccn2)cs1 | 30.4% (active)
Cc1cccc(C(=O)NC(C(=O)Nc2nc(-c3ccccn3)cs2)C(C)C)c1 (stereo not given) | 30.7% (active)
CC(NC(=O)CN(c1cccc(C(F)(F)F)c1)S(=O)(=O)c1ccc(Cl)c([N+](=O)[O-])c1)c1ccccc1 (stereo not given) | 35.1% (active)
COC(=O)[C@@]1(Cc2ccccc2)[C@H]2C(=O)N(Cc3ccccc3)C(=O)[C@H]2[C@H]2CN=C(SCc3ccccc3)N21 | 34.6% (active)
CC(C)(C)c1cc(NC(=O)CCl)n(-c2ccccc2)n1 | 24.1% (active)
COc1ccc(Nc2ccnc3ccccc23)cc1 | 33.7% (active)

Compound | inhibition
Cc1ccccc1-c1cc(C(=O)Nc2sc(C(=O)OC(C)C)c(C)c2C#N)c2ccccc2n1 | 23.7% (active)
C/C(=N\NC(=O)c1nnn(-c2nonc2N)c1CN1CCc2ccccc21)c1ccccc1O | 31.1% (active)
COc1cc(/C=C2\SC(=Nc3ccc(O)cc3)NC2=O)cc(OC)c1OC | 28.2% (active)
CCC(=O)NC(c1ccccc1OC)c1ccc2cccnc2c1O (stereo not given) | 32.5% (active)
COc1ccccc1[C@@]1(C)ON(c2ccccc2C(F)(F)F)C1=O | 31.6% (active)
Clc1ccc(C2=Nn3c(nnc3-c3n[nH]c4c3CCC4)SC2)cc1Cl | 34% (active)
COc1ccc(-c2oc3cc(OC)c(O)c(OC)c3c(=O)c2OC)cc1O | 28.4% (active)
O=C(CCCN1C(=O)/C(=C/c2cccc(Br)c2)SC1=S)Nc1ccccn1 | 31% (active)
CN(C(=O)c1ccc(S(=O)(=O)c2cccc(Cl)c2)c([N+](=O)[O-])c1)C1CCCCC1 | 28.9% (active)
CCc1ccc(/C=C/C(=O)c2c(C)cc(C)[nH]c2=O)cc1 | 30.6% (active)
O=C(Nc1cc(Cl)ccc1O)c1snnc1-c1ccccc1 | 23% (active)
CCC(C)NCC(=O)Nc1ccc(-c2nc3cc(NC(=O)CNC(C)CC)ccc3o2)cc1 (stereo not given) | 35.6% (active)
O=C(N/N=C\c1c(O)ccc2ccccc12)c1ccc(O)cc1 | 31.7% (active)
O=C(Nc1nc(-c2ccccn2)cs1)c1ccc(F)c(S(=O)(=O)N2CCOCC2)c1 | 25.6% (active)
COc1cc(/C=C/c2ccc3cccc(O)c3n2)cc(OC)c1OC | 27.2% (active)
CN1C(=O)/C(=C\c2cc(N=Nc3ccccc3)ccc2O)SC1=S | 34.4% (active)
CCCCNc1c(-c2ccc(OC)c(SC3CCCCC3)c2)nc2ccc(C)cn12 | 28.6% (active)
C/C(=N\NC(=O)c1nnn(-c2nonc2N)c1CN(C)c1ccccc1)c1ccccc1O | 30.5% (active)
O=C(Nc1ccc(F)c(Cl)c1)Nc1csc2ccccc12 | 35% (active)
COc1ccc(NS(=O)(=O)c2cc(NC(=O)c3ccc(Cl)cc3)ccc2N2CCOCC2)cc1 | 26.8% (active)

Source: PubChem BioAssay
